From PubChem BioAssay AID1159580 (chemical genetic matrix, 2015)
The whole screen tested about 5,500 compounds, of which about 2,000 (36%) were called active. Another 18% or so got no clear call; they are omitted. Cut-off read from the data, not from the text of the source: active = normalized growth mostly below about 0.91 (no sharp cut-off); inconclusive = no clear call, values can overlap the other calls; inactive = mostly above about 0.92. The list shows a part of the results.

Experiment: chemical genetic growth profiling, strain panel (AID 1159580);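 note: tested at 20 µM; growth read once vehicle control cultures reached saturation at 30 °C; 1 = growth at the plate median or of vehicle wells; lower values mean less growth of the strain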
Details: S. cerevisiae deletion strains, growth OD

Measured: normalized growth

CC(CCC(=O)O)[C@H]1CCC2C3CC[C@@H]4C[C@H](O)CC[C@]4(C)C3CC[C@@]21C (stereo partly drawn)
inactive: locus YJL187C, strain SWE1, stronger effect = lower value 0.979 | locus YJR066W, strain TOR1, stronger effect = lower value 0.952 | locus YKL009W, strain mrt4, stronger effect = lower value 0.935 | locus YKL068W, stronger effect = lower value 1.05 | locus YKL085W, strain MDH1 (second series), stronger effect = lower value 1.03 | locus YKL085W, strain MDH1, stronger effect = lower value 1.03 | locus YKL160W, strain elf1, stronger effect = lower value 0.927 | locus YKR026C, strain gcn3, stronger effect = lower value 1.02 | locus YKR091W, strain srl3, stronger effect = lower value 1.03 | locus YLL001W, strain dnm1, stronger effect = lower value 0.933 | locus YLL026W, stronger effect = lower value 0.955 | locus YLL041C, strain sdh2, stronger effect = lower value 1.02 | locus YLR058C, strain SHM2, stronger effect = lower value 0.893 | locus YLR113W, strain HOG1, stronger effect = lower value 0.963 | locus YLR221C, strain rsa3, stronger effect = lower value 0.938 | locus YLR258W, strain gsy2, stronger effect = lower value 0.967 | locus YLR268W, strain sec22, stronger effect = lower value 0.886 | locus YLR357W, strain rsc2, stronger effect = lower value 1.07 | locus YLR370C, strain arc18, stronger effect = lower value 0.991 | locus YLR371W, strain rom2, stronger effect = lower value 1.09 | locus YLR384C, strain iki3, stronger effect = lower value 1.07 | locus YML016C, strain PPZ1, stronger effect = lower value 1.01 | locus YML032C, strain rad52, stronger effect = lower value 0.914 | locus YML120C, strain ndi1, stronger effect = lower value 0.93 | locus YML124C, strain tub3, stronger effect = lower value 1.05 | locus YMR078C, strain ctf18, stronger effect = lower value 1.06 | locus YMR125W, strain sto1, stronger effect = lower value 1.08 | locus YMR129W, stronger effect = lower value 1.03 | locus YMR223W, strain ubp8, stronger effect = lower value 0.934 | locus YMR231W, strain pep5, stronger effect = lower value 0.95 | locus YNL128W, strain TEP1, stronger effect = lower value 0.866 | locus YNL183C, strain NPR1, stronger effect = lower value 0.935 | locus YNL209W, strain ssb2, stronger effect = lower value 0.993 | locus YNL233W, strain BNI4, stronger effect = lower value 0.926 | locus YNL248C, strain rpa49, stronger effect = lower value 0.938 | locus YNL250W, strain rad50, stronger effect = lower value 1.02 | locus YNL271C, strain bni1, stronger effect = lower value 1.02 | locus YNL298W, strain CLA4, stronger effect = lower value 0.978 | locus YNL322C, strain KRE1 (second series), stronger effect = lower value 1.01 | locus YNR049C, strain mso1, stronger effect = lower value 0.987 | locus YOL012C, strain htz1 1.89 | locus YOL147C, strain pex11, stronger effect = lower value 1.02 | locus YOR061W, strain CKA2, stronger effect = lower value 0.964 | locus YOR070C, strain gyp1, stronger effect = lower value 0.953 | locus YOR080W, strain dia2, stronger effect = lower value 0.973 | locus YOR144C, strain elg1, stronger effect = lower value 1.02 | locus YOR231W, strain MKK1, stronger effect = lower value 0.97 | locus YOR265W, strain rbl2, stronger effect = lower value 0.994 | locus YOR270C, strain vph1, stronger effect = lower value 0.807 | locus YOR290C, strain snf2, stronger effect = lower value 0.937 | locus YPL106C, strain sse1, stronger effect = lower value 1.12 | locus YPL240C, strain hsp82, stronger effect = lower value 1.03 | locus YPL241C, strain CIN2, stronger effect = lower value 0.997 | locus YPL256C, strain CLN2, stronger effect = lower value 1.05 | locus YPR163C, strain tif3, stronger effect = lower value 0.968 | locus YPR167C, strain met16, stronger effect = lower value 0.991 | strain wtn01, stronger effect = lower value 0.961
active: locus YJR043C, strain POL32, stronger effect = lower value 0.849 | locus YKL190W, strain CNB1, stronger effect = lower value 0.882 | locus YKR001C, strain vps1, stronger effect = lower value 0.861 | locus YLR027C, strain aat2, stronger effect = lower value 0.921 | locus YLR039C, strain RIC1, stronger effect = lower value 0.479 | locus YLR102C, strain apc9, stronger effect = lower value 1.08 [resistant] | locus YLR262C, strain YPT6 (second series), stronger effect = lower value 0.488 | locus YLR262C, strain YPT6, stronger effect = lower value 0.321 | locus YLR320W, strain mms22, stronger effect = lower value 0.706 | locus YLR330W, strain CHS5, stronger effect = lower value 0.849 | locus YLR342W, strain FKS1 (second series), stronger effect = lower value 0.566 | locus YLR342W, strain FKS1, stronger effect = lower value 0.688 | locus YLR418C, strain cdc73, stronger effect = lower value 0.74 | locus YMR058W, strain fet3, stronger effect = lower value 0.871 | locus YMR205C, strain PFK2, stronger effect = lower value 0.854 | locus YMR307W, strain GAS1, stronger effect = lower value 0.456 | locus YNL067W, strain RPL9B, stronger effect = lower value 0.756 | locus YNL071W, strain lat1, stronger effect = lower value 0.809 | locus YNL307C, strain MCK1, stronger effect = lower value 0.795 | locus YNR052C, strain pop2, stronger effect = lower value 0.838 | locus YOR001W, strain rrp6, stronger effect = lower value 0.851 | locus YOR069W, strain VPS5, stronger effect = lower value 0.876 | locus YOR083W, strain WHI5, stronger effect = lower value 0.844 | locus YOR106W, strain vam3, stronger effect = lower value 0.77 | locus YOR136W, strain idh2, stronger effect = lower value 1.08 [resistant] | locus YOR184W, strain ser1, stronger effect = lower value 0.505 | locus YOR316C, strain cot1, stronger effect = lower value 1.1 [resistant] | locus YPL051W, strain arl3, stronger effect = lower value 0.793 | locus YPL078C, strain atp4, stronger effect = lower value 0.892 | locus YPR119W, strain clb2, stronger effect = lower value 1.11 [resistant] | locus YPR141C, strain kar3, stronger effect = lower value 1.09 [resistant]
